From the supplement of paper PMC10849652
About 8,800 targets were measured; listed, in parts, are those with a hit and a random draw of the rest. About 0.5% of all pairs of compound and target were hits. Unmarked numbers belong to inactive results.

Experiments:
Assay in all cases: log2 fold change, soluble protein after heating vs DMSO (PISA); higher = thermal stabilisation; K562 lysate, 10 uM; active = over 0.2 and 3.5 SD of the protein, either way, in both replicates (recomputed)
erlotinib = compound: C#Cc1cccc(Nc2ncnc3cc(OCCOC)c(OCCOC)cc23)c1 [erlotinib]
Outline: (§1)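 Values give the log-two fold change in thermal stability against solvent controls, from duplicates. Crude K562 extract at 1 mg/mL protein, made by dounce homogenisation in PBS pH 7.4 with 1 mM MgCl2, was treated with 10 μM compound for 30 min. After 3 min heating across 48°C-58°C, aliquots were pooled, adjusted to 0.5% NP-40 at 4°C and centrifuged at 21,000xg for 90 min. The supernatant was measured by TMTpro 16plex LC-MS/MS with channel sums equalised.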

[1] = compound: C/C(=N\NC(=O)C1=CC(=CC=C1)S(=O)(=O)N2CCOCC2)/C3=C(C=CC(=C3)Cl)O
Outline: as §1

[2] = compound: C1=CC(=CC=C1C2=NC3=C(N2)C=C(C=C3)C(=O)N)OC4=CC=C(C=C4)Cl
Outline: as §1

[3] = compound: C1=CC2=C(C=CC(=C2)/C=C\3/C(=O)NC(=NCC4=CC=CS4)S3)N=C1
Outline: as §1

[4] = compound: C1=CC2=NC=CN=C2C=C1/C=C/3\C(=O)NC(=O)S3
Outline: as §1

[5] = compound: C1=CC=C(C=C1)C2=NC(=C(N2)C3=CC=NC=C3)C4=CC(=C(C=C4)Cl)O
Outline: as §1

[6] = compound: C1=CC=C2C(=C1)C3=NNC4=CC=CC(=C43)C2=O
Outline: as §1

[7] = compound: C1CCN(C1)C(=O)NC2=CC=CC(=C2)NC3=NC=C(C(=N3)NCCC4=CN=CN4)Br
Outline: as §1

[8] = compound: C1CN(CCC1(CC2=CC=C(C=C2)Cl)N)C3=NC=NC4=C3C=CN4
Outline: as §1

IRAK-1-4 Inhibitor I = compound: C1COCCN1CCN2C3=CC=CC=C3N=C2NC(=O)C4=CC(=CC=C4)[N+](=O)[O-] [IRAK-1-4 Inhibitor I]
Outline: as §1

ibrutinib = compound: C=CC(=O)N1CCC[C@@H](n2nc(-c3ccc(Oc4ccccc4)cc3)c3c(N)ncnc32)C1 [ibrutinib]
Outline: as §1

[9] = compound: CC(=O)c1cnc2ccc(-c3cc(Cl)c(O)c(Cl)c3)nc2c1N[C@H]1CC[C@H](CN(C)C)CC1
Outline: as §1

ralimetinib = compound: CC(C)(C)Cn1c(N)nc2ccc(-c3[nH]c(C(C)(C)C)nc3-c3ccc(F)cc3)nc21 [ralimetinib]
Outline: as §1

[10] = compound: CC(C)(O)CC(=O)NCCn1ccc2ncnc(Nc3ccc(Oc4cccc(C(F)(F)F)c4)c(Cl)c3)c21
Outline: as §1

[11] = compound: CC(C)C1=C2N=C(C=C(N2N=C1)NCC3=CC=CC=C3)NCCCCCCN
Outline: as §1

[12] = compound: CC1=C(C(CC(=O)N1)C2=CC=C(C=C2)C(F)(F)F)C(=O)NC3=C(C=C4C(=C3)C=NN4)F
Outline: as §1

[13] = compound: CC1=C(C2=C(C=C1)C(=O)C3=CC=CC=C3N2CCCN)C
Outline: as §1

[14] = compound: CC1=C(C=C(C=C1)NC(=O)C2=CC(=CC=C2)C(C)(C)C#N)NC3=CC4=C(C=C3)N=CN(C4=O)C
Outline: as §1

[15] = compound: CC1=C(C=C(C=C1)NC(=O)C2=CC(=CC=C2)N(C)C)NC(=O)C3=CC=C(C=C3)O
Outline: as §1

[16] = compound: CC1=CC=C(C=C1)SC2=C3C=C(SC3=CN=C2)C(=O)N
Outline: as §1

Chain of UniProt Q8N5I9 (Q8N5I9 whole entry, looked up): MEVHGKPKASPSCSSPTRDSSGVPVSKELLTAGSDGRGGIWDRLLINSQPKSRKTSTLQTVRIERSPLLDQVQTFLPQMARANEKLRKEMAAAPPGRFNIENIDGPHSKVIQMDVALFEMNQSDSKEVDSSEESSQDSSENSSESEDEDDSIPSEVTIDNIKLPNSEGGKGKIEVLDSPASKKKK
Chain of UniProt Q6PJG6 (Q6PJG6 whole entry, looked up): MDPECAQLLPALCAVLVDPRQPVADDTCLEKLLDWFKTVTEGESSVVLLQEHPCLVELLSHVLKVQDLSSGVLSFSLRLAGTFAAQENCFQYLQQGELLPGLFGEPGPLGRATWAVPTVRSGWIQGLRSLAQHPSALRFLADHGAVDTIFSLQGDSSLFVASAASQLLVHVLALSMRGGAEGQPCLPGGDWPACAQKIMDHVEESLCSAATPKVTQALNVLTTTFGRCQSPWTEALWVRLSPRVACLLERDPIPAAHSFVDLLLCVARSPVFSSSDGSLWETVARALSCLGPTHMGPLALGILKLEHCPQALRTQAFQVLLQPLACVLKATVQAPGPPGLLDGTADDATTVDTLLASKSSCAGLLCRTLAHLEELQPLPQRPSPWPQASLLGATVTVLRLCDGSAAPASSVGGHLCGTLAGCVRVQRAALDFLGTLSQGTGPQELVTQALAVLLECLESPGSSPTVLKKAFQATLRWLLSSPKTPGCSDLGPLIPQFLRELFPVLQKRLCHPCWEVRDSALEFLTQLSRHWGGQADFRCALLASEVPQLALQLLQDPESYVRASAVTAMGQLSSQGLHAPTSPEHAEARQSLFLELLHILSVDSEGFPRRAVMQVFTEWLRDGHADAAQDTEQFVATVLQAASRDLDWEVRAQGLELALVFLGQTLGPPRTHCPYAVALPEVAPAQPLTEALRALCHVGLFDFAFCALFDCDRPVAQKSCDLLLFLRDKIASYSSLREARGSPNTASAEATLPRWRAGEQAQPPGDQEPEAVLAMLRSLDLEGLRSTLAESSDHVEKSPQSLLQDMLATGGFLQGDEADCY
Chain of UniProt Q96A33 (Q96A33 whole entry, looked up): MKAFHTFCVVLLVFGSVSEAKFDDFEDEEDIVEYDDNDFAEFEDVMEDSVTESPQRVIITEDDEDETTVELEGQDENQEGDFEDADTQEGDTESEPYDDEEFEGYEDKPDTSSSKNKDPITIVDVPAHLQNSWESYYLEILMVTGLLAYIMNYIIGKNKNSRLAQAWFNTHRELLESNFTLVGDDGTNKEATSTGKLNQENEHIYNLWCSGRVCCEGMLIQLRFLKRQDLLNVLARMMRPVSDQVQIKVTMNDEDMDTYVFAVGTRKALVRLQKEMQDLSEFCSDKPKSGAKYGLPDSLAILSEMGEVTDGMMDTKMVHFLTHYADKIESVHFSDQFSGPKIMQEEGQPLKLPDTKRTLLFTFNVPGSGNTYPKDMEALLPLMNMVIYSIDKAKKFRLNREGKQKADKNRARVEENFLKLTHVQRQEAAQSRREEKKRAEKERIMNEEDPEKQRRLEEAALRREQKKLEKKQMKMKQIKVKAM
Chain of UniProt Q5VT25 (Q5VT25 whole entry, looked up): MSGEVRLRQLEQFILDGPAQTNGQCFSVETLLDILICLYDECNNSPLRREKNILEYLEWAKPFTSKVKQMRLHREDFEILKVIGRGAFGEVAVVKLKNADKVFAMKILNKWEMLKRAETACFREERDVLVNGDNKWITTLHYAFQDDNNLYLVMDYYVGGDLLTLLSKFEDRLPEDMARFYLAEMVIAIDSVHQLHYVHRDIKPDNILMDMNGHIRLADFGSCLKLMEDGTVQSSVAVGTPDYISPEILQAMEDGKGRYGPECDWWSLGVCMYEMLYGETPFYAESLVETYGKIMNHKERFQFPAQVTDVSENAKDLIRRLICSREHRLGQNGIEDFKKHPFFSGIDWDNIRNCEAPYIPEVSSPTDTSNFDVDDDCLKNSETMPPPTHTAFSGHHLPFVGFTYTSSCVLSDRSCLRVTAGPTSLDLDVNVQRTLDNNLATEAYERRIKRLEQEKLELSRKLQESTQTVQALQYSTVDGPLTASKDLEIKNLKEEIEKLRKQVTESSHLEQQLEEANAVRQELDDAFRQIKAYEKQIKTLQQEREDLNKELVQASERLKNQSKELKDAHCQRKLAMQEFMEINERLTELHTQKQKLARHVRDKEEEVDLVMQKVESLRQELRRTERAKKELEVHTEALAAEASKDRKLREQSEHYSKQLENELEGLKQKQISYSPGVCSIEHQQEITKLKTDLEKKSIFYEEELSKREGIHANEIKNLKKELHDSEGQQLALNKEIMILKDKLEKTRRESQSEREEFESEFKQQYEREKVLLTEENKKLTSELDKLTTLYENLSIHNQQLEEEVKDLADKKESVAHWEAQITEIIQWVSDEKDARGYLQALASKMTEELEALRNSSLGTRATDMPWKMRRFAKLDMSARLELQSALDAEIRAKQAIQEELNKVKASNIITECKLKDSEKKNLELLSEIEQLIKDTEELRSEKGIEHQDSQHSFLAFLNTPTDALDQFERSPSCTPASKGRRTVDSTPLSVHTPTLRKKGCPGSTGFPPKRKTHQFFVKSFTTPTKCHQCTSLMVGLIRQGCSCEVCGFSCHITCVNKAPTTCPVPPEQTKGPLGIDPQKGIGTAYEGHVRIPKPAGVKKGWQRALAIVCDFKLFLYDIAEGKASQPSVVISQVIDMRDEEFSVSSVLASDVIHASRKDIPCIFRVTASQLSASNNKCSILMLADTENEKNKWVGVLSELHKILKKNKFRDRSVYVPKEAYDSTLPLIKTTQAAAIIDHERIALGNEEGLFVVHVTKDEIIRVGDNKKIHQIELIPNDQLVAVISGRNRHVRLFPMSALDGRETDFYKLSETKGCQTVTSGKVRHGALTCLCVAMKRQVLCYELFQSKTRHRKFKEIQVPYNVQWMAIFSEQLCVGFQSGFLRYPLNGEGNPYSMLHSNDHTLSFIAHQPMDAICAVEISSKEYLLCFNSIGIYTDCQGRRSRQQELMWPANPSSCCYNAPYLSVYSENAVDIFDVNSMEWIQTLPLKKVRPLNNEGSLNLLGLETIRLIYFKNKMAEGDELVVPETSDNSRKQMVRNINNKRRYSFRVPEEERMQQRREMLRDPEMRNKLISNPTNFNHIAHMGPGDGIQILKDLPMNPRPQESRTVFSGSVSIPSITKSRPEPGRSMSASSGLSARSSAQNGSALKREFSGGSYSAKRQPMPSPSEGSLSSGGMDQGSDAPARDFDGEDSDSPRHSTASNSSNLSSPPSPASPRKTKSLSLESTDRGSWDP
Chain of UniProt P06493 (P06493 whole entry, looked up): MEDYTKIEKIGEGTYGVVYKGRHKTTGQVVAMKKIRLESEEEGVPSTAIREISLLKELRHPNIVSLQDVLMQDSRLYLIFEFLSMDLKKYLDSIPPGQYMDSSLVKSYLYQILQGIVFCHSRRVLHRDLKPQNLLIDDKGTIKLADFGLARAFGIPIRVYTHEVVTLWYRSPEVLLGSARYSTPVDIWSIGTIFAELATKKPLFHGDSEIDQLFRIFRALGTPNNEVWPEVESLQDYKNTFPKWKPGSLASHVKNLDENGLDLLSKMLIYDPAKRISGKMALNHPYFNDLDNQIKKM
Chain of UniProt P56945 (P56945 whole entry, looked up): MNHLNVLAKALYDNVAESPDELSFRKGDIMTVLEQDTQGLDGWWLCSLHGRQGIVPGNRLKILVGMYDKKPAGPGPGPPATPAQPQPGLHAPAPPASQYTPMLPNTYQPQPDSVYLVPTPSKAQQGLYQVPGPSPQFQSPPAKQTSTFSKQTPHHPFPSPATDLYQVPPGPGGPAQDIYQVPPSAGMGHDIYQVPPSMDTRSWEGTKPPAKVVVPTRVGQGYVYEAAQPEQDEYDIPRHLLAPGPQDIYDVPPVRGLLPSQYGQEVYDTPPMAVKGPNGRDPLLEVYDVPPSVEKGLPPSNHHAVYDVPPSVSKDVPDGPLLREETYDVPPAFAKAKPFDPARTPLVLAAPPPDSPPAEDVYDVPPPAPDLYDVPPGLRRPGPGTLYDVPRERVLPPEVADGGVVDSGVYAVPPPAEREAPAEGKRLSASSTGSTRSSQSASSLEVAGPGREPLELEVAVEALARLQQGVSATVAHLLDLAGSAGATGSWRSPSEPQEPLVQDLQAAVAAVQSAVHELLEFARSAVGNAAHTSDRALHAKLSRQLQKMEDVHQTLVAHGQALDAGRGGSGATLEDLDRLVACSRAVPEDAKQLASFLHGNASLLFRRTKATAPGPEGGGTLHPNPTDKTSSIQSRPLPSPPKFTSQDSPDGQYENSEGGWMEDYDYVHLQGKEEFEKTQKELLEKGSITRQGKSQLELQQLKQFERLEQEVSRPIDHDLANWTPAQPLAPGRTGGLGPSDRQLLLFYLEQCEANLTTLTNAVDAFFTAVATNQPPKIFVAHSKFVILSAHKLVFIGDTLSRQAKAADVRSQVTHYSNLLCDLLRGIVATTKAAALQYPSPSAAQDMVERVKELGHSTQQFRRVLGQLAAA
Chain of UniProt Q13555 (Q13555 whole entry, looked up): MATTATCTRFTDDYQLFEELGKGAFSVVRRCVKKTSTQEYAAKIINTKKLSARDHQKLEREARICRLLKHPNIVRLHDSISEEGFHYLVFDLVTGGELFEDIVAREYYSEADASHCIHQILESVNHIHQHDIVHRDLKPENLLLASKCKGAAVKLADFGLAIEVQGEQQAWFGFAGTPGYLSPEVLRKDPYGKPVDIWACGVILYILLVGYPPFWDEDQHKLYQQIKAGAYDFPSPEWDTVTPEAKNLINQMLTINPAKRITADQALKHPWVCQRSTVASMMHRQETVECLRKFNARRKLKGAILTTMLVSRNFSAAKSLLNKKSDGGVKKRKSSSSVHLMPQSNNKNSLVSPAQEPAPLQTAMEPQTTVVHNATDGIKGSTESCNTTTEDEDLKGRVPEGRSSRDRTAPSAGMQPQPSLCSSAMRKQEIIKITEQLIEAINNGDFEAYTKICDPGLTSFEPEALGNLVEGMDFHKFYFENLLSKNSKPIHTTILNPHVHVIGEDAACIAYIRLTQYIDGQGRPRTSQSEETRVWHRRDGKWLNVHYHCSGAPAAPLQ

Target	log2 fold change (erlotinib)	log2 fold change [1]	log2 fold change [2]	log2 fold change [3]	log2 fold change [4]	log2 fold change [5]	log2 fold change [6]	log2 fold change [7]	log2 fold change [8]	log2 fold change (IRAK-1-4 Inhibitor I)	log2 fold change (ibrutinib)	log2 fold change [9]	log2 fold change (ralimetinib)	log2 fold change [10]	log2 fold change [11]	log2 fold change [12]	log2 fold change [13]	log2 fold change [14]	log2 fold change [15]	log2 fold change [16]
CAMK2G isoform 8 (UniProt Q13555)	0.009	-0.193	0.027	-0.094	0.018	-0.027	0.116	0.026	0.044	0.036	0.036	0.173	-0.022	0.009	-0.001	-0.019	0.073	-0.03	0.05	-0.027
CCDC47 (UniProt Q96A33)	0.02	0.003	-0.071	0.009	0.022	-0.03	-0.093	-0.007	0.024	0.003	0	0.002	0.01	-0.063	-0.042	0.044	-0.002	0.041	0.045	-0.013
BRAT1 (UniProt Q6PJG6)	0.05	-0.01	-0.052	0.006	0.026	0.03	-0.075	0.003	-0.013	-0.013	0.002	0.013	0.005	-0.038	-0.001	-0.028	0	-0.006	-0.015	0.019
CDK1 (UniProt P06493)	-0.038	0.046	-0.019	-0.031	-0.002	-0.01	-0.051	-0.007	-0.002	-0.017	-0.071	0.433 (active)	0.018	-0.037	-0.026	-0.029	0.01	0.033	0.011	0
BCAR1 isoform 6 (UniProt P56945)	0.005	-0.043	0.052	0.048	-0.019	0.019	-0.063	0.041	0.021	-0.017	0.024	0.02	-0.009	0	0.01	0.03	-0.056	-0.014	0.006	-0.033
C12orf45 (UniProt Q8N5I9)	-0.038	-0.113	0.027	0.009	-0.037	0.009	0.009	-0.018	0.009	-0.002	0.027	0.003	0.005	0.014	0.033	-0.021	-0.02	-0.018	0.02	-0.043
CARHSP1 (UniProt Q9Y2V2)	0.011	0.022	-0.033	-0.06	0.006	-0.026	0.027	0.01	0.011	0.024	0.053	0.021	-0.024	-0.032	0.017	-0.029	0.006	0.014	0.009	-0.008
CDC42BPA isoform 6 (UniProt Q5VT25)	-0.007	0.077	-0.086	0.011	-0.012	-0.029	-0.09	-0.032	-0.006	-0.038	0.016	0.039	0.012	-0.013	0.03	0.005	-0.004	0.018	0.034	-0.003
